Records with an inconclusive call do not appear. A number with no mark means an inactive call. Calls of active or inactive are those of the source. Calls come from the whole dose curve; as a rule, active = well fitted curve in either direction with a large enough effect; inconclusive = small, poorly fitted or top-dose-only effect; inactive = no such curve, though single readings can be large or run the other way.
target: Lysosomal alpha-glucosidase (Homo sapiens) (UniProt P10253); assay: Confirmation of Inhibitors and Activators of Human alpha-Glucosidase From Spleen Homogenate; conditions: alpha-glucosidase enzyme activity; series mostly up to 60.5 µM; activity change, both directions: at the top concentration;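 for Potency: fluorescence of 4-methylumbelliferone released from a fluorogenic glucopyranoside substrate at pH 5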; for activity change, both directions: 0% is about no effect
In short: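 Compounds titrated against spleen-homogenate alpha-glucosidase, pH 5.0, 1 mM 4-MU-glucoside substrate, 37 C for 40 min. Fluorescence after pH 10 stop, normalised to no-enzyme and enzyme controls; Hill-equation AC50.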
Potency is the fitted concentration of half-maximal effect.

| SMILES | activity change, both directions | Potency |
| --- | --- | --- |
| CCc1sc(-c2cc3ccc(O)cc3oc2=O)nc1-c1ccccc1 | -3.17% |  |
| Cn1c(N)c(S(=O)(=O)c2ccc(Br)cc2)c2nc3ccccc3nc21 | 24% [at 31.5 µM] |  |
| COc1ccc(CCn2c3c(c(=O)[nH]c2=S)CN(C)CN3)cc1OC |  | 31.6 µM (active) |
| C(=C\c1ccc2ccccc2n1)/c1ccc2c(c1)OCO2 | 16.2% |  |
| CC1OC(OC2C(CO)OC(OC3C(CO)OC(O)C(O)C3O)C(O)C2O)C(O)C(O)C1NC1C=C(CO)C(O)C(O)C1O (stereo unspecified) | -74.5% |  |
| CCCN1CNc2c(c(=O)[nH]c(=S)n2CCc2ccc(C)cc2)C1 |  | 25.1 µM (active) |
| COc1ccc(-c2nnc(NC(=O)CSc3ccc(Cl)cc3)s2)cc1 | -0.508% |  |
| C=CCSc1nc(-c2ccc3c(c2)OCO3)cc(C(F)(F)F)c1C#N | 40.6% |  |
| CCNc1ccc(C2(O)C(=O)c3ccccc3C2=O)cc1 | -0.766% |  |
| O=S(=O)(c1ccccc1)N1CCN(c2ccccc2)CC1 | 1.33% |  |
| COc1ccc(CCn2c(=S)[nH]c(=O)c3nccnc32)cc1OC | 5.16% |  |
| COc1ccc(C(=O)N2CCN(c3ccc([N+](=O)[O-])c(NCCc4ccc(OC)c(OC)c4)c3)CC2)cc1 | 8.22% |  |
| Cc1ccc(CCNC(=O)CNC(=S)N(Cc2ccccc2)Cc2cccnc2)cc1 | 3% |  |
| COc1ccc(CCn2c(N)cc(=O)[nH]c2=O)cc1OC | -1.76% [at 31.5 µM] |  |
| Cc1ccc(C(=O)c2sc3c(c2N)c(=O)[nH]c(=O)n3CCc2ccccc2)cc1 | -3.39% [at 31.5 µM] |  |
| CCCN1CNc2c(c(=O)[nH]c(=S)n2CCc2cc(OC)cc(OC)c2)C1 |  | 11.2 µM (active) |
| c1ccc(-n2c(-c3cccs3)nc3nc4ccccc4nc32)cc1 | 17.9% |  |
| CCNc1sc(C(=O)c2cccs2)c(N)c1-c1nc2ccccc2s1 | 4.26% |  |

| SMILES | activity change, both directions | Potency |
| --- | --- | --- |
| Cc1cc(C)c(C(=O)Cn2cnc3cc([N+](=O)[O-])ccc3c2=O)cc1C | 2.64% [at 31.5 µM] |  |
| O=NOc1ccc(/C=C/c2nccc3c2[nH]c2ccccc23)cc1 | -0.201% |  |
| O=c1[nH]c2ccccc2nc1/C=C/c1ccc2c(c1)OCO2 | 3.87% |  |
| O=C(NCCCN1CCOCC1)c1cccs1 | 2.54% [at 31.5 µM] |  |
| CCCN1CNc2c(c(=O)[nH]c(=S)n2CCC)C1 | -5.91% |  |
| CCCN1CNc2c(c(=O)[nH]c(=S)n2CCc2cccc(C)c2)C1 |  | 35.5 µM (active) |
| O=C(c1cccc2ccccc12)N1CCN(S(=O)(=O)c2ccccc2)CC1 | -15.3% |  |
| Cn1c(=O)c2c(nc(NCc3ccc4c(c3)OCO4)n2Cc2ccc(F)cc2)n(C)c1=O | -1.05% |  |
| Cc1cccc(S(=O)(=O)c2c(N)n(-c3ccccc3)c3nc4ccccc4nc23)c1 | 12.7% [at 31.5 µM] |  |
| CC(C)(C)OC(=O)NCCCC[C@H](NC(=O)c1nc[nH]c1C(=O)NCc1ccccc1)C(=O)OC(C)(C)C | -6.76% |  |
| COC(=O)c1ccc(S(=O)(=O)N2CCOCC2)cc1 | -1.83% |  |
| OC[C@H]1NC[C@@H](O)[C@@H]1O | -82.2% |  |
| N#Cc1ccc(N2CCN(S(=O)(=O)c3ccc4c(c3)CC(=O)N4)CC2)cc1 |  | 1.16 µM [inhibitor] (active) |
| Cc1ccc(S(=O)(=O)N2CCN(C(=O)CSc3nc4ccccc4c(=O)[nH]3)CC2)c(C)c1 | -28.9% |  |
| O=S(=O)(c1cccc(Br)c1)N1CCOCC1 | -8.22% |  |
| Cc1ccc(S(=O)(=O)N(C)C)cc1NC(=O)COC(=O)Cc1ccc(Br)cc1 | 2.8% |  |
| CCCN1CNc2c(c(=O)[nH]c(=S)n2-c2ccccc2Cl)C1 | 1.89% [at 31.5 µM] |  |
| O=S(=O)(c1ccccc1)N1CCN(Cc2ccccc2)CC1 | -2.68% |  |

From PubChem BioAssay AID2113 (National Center for Advancing Translational Sciences (NCATS), 2009)
